The text below walks through data of PubChem BioAssay (NCI).

Structures are written as SMILES. This is part of a sample that, as a whole, favours compounds with a hit. Of some 79,000 tested, about 15% had one in any assay. Values without a mark were called inactive. Activity calls are given as the source filed them. Rule as the data show it: active = growth inhibition above about 70%; inactive = the rest.

The nature of this test: NCI Yeast Anticancer Drug Screen. Data for the mlh1 rad18 strain (AID 175). The note with it: S. cerevisiae mlh1 rad18 strain growth inhibition; at 50.0 µM; stronger effect = higher value. The method, then: Growth inhibition of yeast strains with defined genetic alterations is measured as a screen for potential anti-cancer activity. Selected strains with alterations in DNA damage repair or cell cycle control were exposed to compounds and growth inhibition was measured relative to vehicle treated controls. The strain used in this assay is mlh1 rad18
For the compound `CCOc1ccc(N)c([N+](=O)[O-])c1`, the growth inhibition was 3.1%.
Consider `Cc1cc2cc3oc(C)cc3cc2o1`, for which the growth inhibition was 3.25%.
Next, `O=C(O)/C=C/C(=O)Nc1cc(Cl)cc2c1-c1c(Cl)cc(Cl)cc1C2O` (stereo not given): 51.9%; `CN(C)c1ncnc2c1cnn2C1OC(CO)C(O)C1O` (stereo not given): 30.7%.
With `Cc1nc(NCCNCCO)nc2c1C(=O)Nc1ccccc1N2` the figure was -38.8%; with `O=C(O)C(=Cc1ccc(-c2ccc([N+](=O)[O-])cc2)o1)C(=O)O`, 12.4%; with `CS(=O)(=O)Nc1ccc(NS(C)(=O)=O)cc1`, -13.2%.
Next, `COC1C=C(Br)C(=O)C(C)O1` (stereo not given): -1.8%; `CC(=O)c1cccc(F)c1C(C)c1ccc2ccccc2c1` (stereo not given): 1.65%; `CC1(C)C(=O)N=C(N)N1C(=O)OCc1ccccc1`: -17.5%.
In the case of `Cc1cc(=O)[nH]c2[nH][nH]c(=O)c12`, the growth inhibition is -8.8%.
With `O=C(Nc1ccccc1)OCC#CCOC(=O)Nc1ccccc1` the figure was 11%.
Turning to `CC(=O)O[C@H]1CC[C@]2(C)C3CC[C@]4(C)C([C@H](C)CCCC(C)C)CCC4[C@]3(/C=N/O)n3c(=O)n(-c4ccccc4)c(=O)n3[C@]2(/C=N\O)C1` (stereo not given in full), the growth inhibition is 45.4%.
For the compound `O=C(COc1ccc(F)cc1)OCCO`, the growth inhibition was -18.9%.
For `O=C(c1ccccc1Cl)c1ccc2ccccc2c1C(=O)O`, the growth inhibition was 2.95%.
With `CCOC(=O)c1ccc(N=Nc2ccc(N(CCC#N)CCC#N)cc2C)cc1` the figure was -24.5%.
On to `CCCCCCCCCCCCCC(N)=O`, for which the growth inhibition is -18%.
Next, `Nc1c(Cl)ncnc1NCCCCCCCCCCCCNc1ncnc(Cl)c1N`: 1.85%; `CCC1SC(C)C(=O)NC1=O` (stereo not given): 37.1%; `O=C(NCc1ccccc1)C(c1ccccc1)c1ccccc1`: 0.8%.
Next, `O=C(CC(=O)n1nc(-c2ccccc2)c(N=Nc2ccc(Cl)cc2)c1-c1ccccc1)Nc1ccc(Cl)cc1`: -16.8%; `CCC(CO)NC(=O)/C=C/c1ccccc1Cl` (stereo not given): 10.5%; `CCc1cc2c(c3c1CCCC3=O)CC1(Cc3ccc(C(=O)OC)cc3C1)C2` (stereo not given): -39.7%.
With `O=[N+]([O-])c1cccc(SNSc2cccc([N+](=O)[O-])c2)c1` the figure was 23.8%.
As for `NC(=O)c1nsc(-c2ccc([N+](=O)[O-])cc2)c1N`, the growth inhibition was -3.7%.
Next, `CC(C)C(O)(C(=O)O)C(C)C`: -1.15%; `CCOC(=O)C(Cc1ccc(N=NN(C)C)cc1)NC(=O)CC1c2ccccc2-c2ccccc21` (stereo not given): 8.3%; `COc1cccc(/C=C\c2ccc(O)cc2)c1`: 91.5% (active).
Next, `COC(=Nc1cccc2ccccc12)Nc1cccc2ccccc12`: -2%.
For the compound `O=C1NC(=O)C(=O)N1`, the growth inhibition is -1.8%.
With `CC(C)CN(CC(C)C)C(=O)CCl` the figure was -1.65%.
With `O=S(=O)(NC1c2ccccc2Oc2ccccc21)c1ccc2ccccc2c1` the figure was 39.7%.
As for `c1ccc2nc(N3CCCC3)c(N3CCCC3)nc2c1`, the growth inhibition is -4.85%.
For `COc1ccc2occc2c1`, the growth inhibition is 10.1%.
With `O=C(c1ccccc1)c1cccs1` the figure was -17.9%; with `CS(=O)(=O)OCC(Cc1ccccc1)N1C(=O)c2ccccc2C1=O` (stereo not given), 34.1%; with `O=C(O)c1cc2c(c3c1CCCC3)CCC1CCCC21` (stereo not given), 27.9%.
With `COC(=O)C(C)(NC(=O)C(CC(=O)OC(C)(C)C)NC(=O)OC(C)(C)C)c1ccccc1` (stereo not given) the figure was 36%; with `COc1ccc(C(=O)Nc2ccccc2CCC2CCCCN2C)cc1` (stereo not given), 19%.
With `Nc1cc(C(=O)O)cc2ccccc12` the figure was 26.6%.
